Data on nine compounds can be found in PubChem BioAssay (Tox21).

Structures are written as SMILES. Inconclusive results are not listed. Activity calls are given as the source filed them. Unless noted, the call rests on the fitted dose curve; in most records, active means well fitted curve in the direction sought with a large enough effect in the repeat runs; inconclusive means weak or mixed curves; inactive means no such curve, though single readings can be large; an effect the other way counts as inactive or inconclusive.

Assay [1] is described as follows: qHTS assay to identify small molecule antagonists of the glucocorticoid receptor (GR) signaling pathway - cell viability counter screen (AID 720693; further: nearly all actives have a fitted effect of over 55% in size). (qHTS replaces the single test concentration by a dilution series.)
A short description of assay [2]: qHTS assay for identifying genotoxic compounds that show differential cytotoxicity against isogenic chicken DT40 cell lines with known DNA damage response pathways - wild type cell line (AID 743012). Further: nearly all actives have a fitted effect of over 60% in size. Further: potency means the concentration at half of the fitted maximal effect. In outline:
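Luminescent ATP viability signal (CellTiter-Glo, 30 min RT) recorded after wild type DT40 cells were incubated with compounds for 40 h at 37 C/5% CO2.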

The nature of assay [3]: qHTS assay for identifying genotoxic compounds that show differential cytotoxicity against isogenic chicken DT40 cell lines with known DNA damage response pathways - Rev3 mutant cell line (AID 743014). Further: nearly all actives have a fitted effect of over 55% in size. Further: potency means the concentration at half of the fitted maximal effect.
Assay [4] can be described thus: qHTS assay for identifying genotoxic compounds that show differential cytotoxicity against isogenic chicken DT40 cell lines with known DNA damage response pathways - Rad54/Ku70 mutant cell line (AID 743015). Further: nearly all actives have a fitted effect of over 60% in size. Further: potency means the concentration at half of the fitted maximal effect.
Assay [5] in a line: qHTS assay to identify small molecule antagonists of the androgen receptor (AR) signaling pathway - cell viability counter screen (AID 743033; further: nearly all actives have a fitted effect of over 45% in size).
Assay [6] deals with Androgen receptor (Homo sapiens) (UniProt P10275). Put plainly: qHTS assay to identify small molecule antagonists of the androgen receptor (AR) signaling pathway (AID 743035; active means well fitted inhibition curve with a large enough effect in the signal ratio in the repeat runs, not every such curve was filed as active; the % refers to the signal ratio). In outline: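 Quantitative HTS of the Tox21 10K library used HEK293 AR-UAS-bla cells stimulated with R1881 alongside compound for 16 h at 37C, followed by beta-lactamase FRET detection (LiveBLAzer B/G, 2 h, RT).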

Assay [7] shares this target. Kind of assay: qHTS assay to identify small molecule agonists of the androgen receptor (AR) signaling pathway (AID 743036; active means well fitted activation curve with a large enough effect in the signal ratio in the repeat runs, with a control signal flat, not every such curve was filed as active; the % refers to the signal ratio). The essentials:
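Activation was read as beta-lactamase FRET signal from LiveBLAzer B/G substrate, added for 2 h at room temperature. Before that, GeneBLAzer AR-UAS-bla GripTite (HEK293) cells had 16 h compound exposure at 37C.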

For assay [8] the target is unchanged. Put plainly: qHTS assay to identify small molecule agonists of the androgen receptor (AR) signaling pathway using the MDA cell line (AID 743040; further: nearly all actives have a fitted effect of over 20% in size). In outline:
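Testing was done with the MDA-kb2 AR-luc line, a human breast carcinoma stably transfected with MMTV-luciferase containing AR and GR response elements. Cells were exposed 16 h at 37C before ONE-Glo luminescence detection.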

A short description of assay [9]: qHTS assay to identify small molecule antagonists of the androgen receptor (AR) signaling pathway using the MDA cell line - cell viability counter screen (AID 743041; further: nearly all actives have a fitted effect of over 45% in size). The essentials:
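Compound exposure lasted 16 h at 37C in MDA-kb2 AR-luc cells stimulated with R1881. Protease-based CellTiter-Fluor reagent was applied for the final 30 min and fluorescence measured.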

For assay [10], the target named is Androgen receptor (Homo sapiens) (UniProt P10275). Kind of assay: qHTS assay to identify small molecule antagonists of the androgen receptor (AR) signaling pathway using the MDA cell line (AID 743042; further: nearly all actives have a fitted effect of over 55% in size). In outline:
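MDA-kb2 breast carcinoma cells carrying MMTV-luciferase (AR/GR responsive) were co-treated with compounds and the agonist R1881 for 16 h at 37C. Inhibition read as ONE-Glo luminescence; CellTiter-Fluor fluorescence measured in parallel for cytotoxicity.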

The nature of assay [11]: qHTS assay to identify small molecule antagonists of the thyroid receptor (TR) signaling pathway - cell viability counter screen (AID 743064). Further: nearly all actives have a fitted effect of over 50% in size. Further: potency means the concentration at half of the fitted maximal effect. The essentials: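 In-well cytotoxicity read by CellTiter-Fluor (30 min, 37 C) following 23.5 h exposure of GH3 cells bearing a TRE-luciferase sensor. Compounds were added alongside 1 nM (final) T3 to drive TR transactivation.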
Assay [12] is described as follows: qHTS assay to identify small molecule antagonists of the thyroid receptor (TR) signaling pathway (AID 743065). Further: series mostly up to about 70 µM; nearly all actives have a fitted effect of over 55% in size. The essentials:
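GH3.TRE-Luc rat pituitary cells (two TREs driving luciferase) were dosed with compound, then stimulated with 1 nM T3 (final) for 23.5 h at 37 C. ONE-Glo luminescence was the read-out, with CellTiter-Fluor fluorescence as the cytotoxicity counter-screen.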

The test system of assay [13] is thyroid hormone receptor (rat, GH3 cells). Put plainly: qHTS assay to identify small molecule agonists of the thyroid receptor (TR) signaling pathway (AID 743066; calls by dose curve).
Assay [14] deals with Estrogen receptor (Homo sapiens) (UniProt P03372). Put plainly: qHTS assay to identify small molecule antagonists of the estrogen receptor alpha (ER-alpha) signaling pathway (AID 743069; active means well fitted curve in the direction sought with a large enough effect in the signal ratio in the repeat runs, not every such curve was filed as active; the % refers to the signal ratio). The essentials: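 In this cell-based reporter format, GripTite HEK293 cells harbouring ER-alpha-UAS-bla were grown overnight with 2% charcoal-stripped FBS, dosed with DMSO-dissolved compounds, then challenged with 17beta-estradiol. After 18 hr at 37C, beta-lactamase activity was detected by FRET fluorescence.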

Assay [15] in a line: qHTS assay to identify small molecule antagonists of the estrogen receptor alpha (ER-alpha) signaling pathway - cell viability counter screen (AID 743074; calls by dose curve; further: nearly all actives have a fitted effect of over 45% in size).
The target in assay [16] is Estrogen receptor (Homo sapiens) (UniProt P03372). Put plainly: qHTS assay to identify small molecule agonists of the estrogen receptor alpha (ER-alpha) signaling pathway (AID 743075; calls by dose curve).
The nature of assay [17]: qHTS assay to identify small molecule antagonists of the estrogen receptor alpha (ER-alpha) signaling pathway using the BG1 cell line (AID 743080; calls by dose curve;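 further: BG1 cells stimulated with 17beta-estradiol alongside compound; series mostly up to about 70 µM; nearly all actives have a fitted effect of over 25% in size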). In outline:
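Readout is ONE-Glo luminescence, taken 30 min at room temperature after reagent addition, preceded by a CellTiter-Fluor viability read; BG1-Luc-4E2 cells had received compound and 17beta-estradiol for 21.5 h at 37 C.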

Assay [18] can be described thus: qHTS assay to identify small molecule antagonists of the estrogen receptor alpha (ER-alpha) signaling pathway using the BG1 cell line - cell viability counter screen (AID 743081).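 Further: compound given together with 17beta-estradiol as the ER stimulus; series mostly up to about 70 µM; nearly all actives have a fitted effect of over 45% in size.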
In another assay the target is Aromatase (Homo sapiens) (UniProt P11511). Kind of assay: qHTS assay to identify aromatase inhibitors (AID 743083).
Assay [19] concerns the target Estrogen receptor (Homo sapiens) (UniProt P03372). Put plainly: qHTS assay to identify small molecule agonists of the estrogen receptor alpha (ER-alpha) signaling pathway using the BG1 cell line (AID 743079). Further: nearly all actives have a fitted effect of over 20% in size.

Estrogen receptor (Homo sapiens), sequence (P03372 whole entry, looked up): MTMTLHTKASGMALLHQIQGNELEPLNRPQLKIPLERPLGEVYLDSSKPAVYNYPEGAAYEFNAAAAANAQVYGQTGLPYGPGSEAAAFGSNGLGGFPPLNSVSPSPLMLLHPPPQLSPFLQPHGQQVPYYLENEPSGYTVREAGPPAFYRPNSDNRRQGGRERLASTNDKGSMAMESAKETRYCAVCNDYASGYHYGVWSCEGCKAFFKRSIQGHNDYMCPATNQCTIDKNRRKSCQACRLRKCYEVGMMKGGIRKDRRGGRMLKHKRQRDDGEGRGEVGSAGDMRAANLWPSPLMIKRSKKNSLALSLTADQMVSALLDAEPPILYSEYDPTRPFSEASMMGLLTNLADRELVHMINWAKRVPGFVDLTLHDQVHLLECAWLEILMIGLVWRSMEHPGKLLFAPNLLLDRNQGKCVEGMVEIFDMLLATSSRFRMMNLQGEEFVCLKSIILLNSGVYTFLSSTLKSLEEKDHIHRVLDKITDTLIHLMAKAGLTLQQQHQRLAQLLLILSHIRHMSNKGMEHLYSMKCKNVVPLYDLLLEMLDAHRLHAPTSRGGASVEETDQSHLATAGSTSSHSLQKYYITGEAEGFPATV
Aromatase (Homo sapiens), sequence (P11511 whole entry, looked up): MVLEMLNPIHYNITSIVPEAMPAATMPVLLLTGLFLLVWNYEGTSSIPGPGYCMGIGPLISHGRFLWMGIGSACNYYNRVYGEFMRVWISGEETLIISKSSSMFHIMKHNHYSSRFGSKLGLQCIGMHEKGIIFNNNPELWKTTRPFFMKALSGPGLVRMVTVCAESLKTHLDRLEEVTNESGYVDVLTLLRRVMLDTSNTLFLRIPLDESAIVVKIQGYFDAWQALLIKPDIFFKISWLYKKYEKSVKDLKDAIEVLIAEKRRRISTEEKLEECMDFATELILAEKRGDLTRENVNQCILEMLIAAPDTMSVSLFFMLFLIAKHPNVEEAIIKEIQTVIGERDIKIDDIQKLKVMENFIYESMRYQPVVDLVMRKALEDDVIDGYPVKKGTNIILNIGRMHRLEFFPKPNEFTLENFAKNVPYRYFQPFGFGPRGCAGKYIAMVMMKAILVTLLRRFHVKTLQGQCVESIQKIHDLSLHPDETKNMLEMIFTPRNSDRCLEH
Androgen receptor (Homo sapiens), sequence (P10275 whole entry, looked up): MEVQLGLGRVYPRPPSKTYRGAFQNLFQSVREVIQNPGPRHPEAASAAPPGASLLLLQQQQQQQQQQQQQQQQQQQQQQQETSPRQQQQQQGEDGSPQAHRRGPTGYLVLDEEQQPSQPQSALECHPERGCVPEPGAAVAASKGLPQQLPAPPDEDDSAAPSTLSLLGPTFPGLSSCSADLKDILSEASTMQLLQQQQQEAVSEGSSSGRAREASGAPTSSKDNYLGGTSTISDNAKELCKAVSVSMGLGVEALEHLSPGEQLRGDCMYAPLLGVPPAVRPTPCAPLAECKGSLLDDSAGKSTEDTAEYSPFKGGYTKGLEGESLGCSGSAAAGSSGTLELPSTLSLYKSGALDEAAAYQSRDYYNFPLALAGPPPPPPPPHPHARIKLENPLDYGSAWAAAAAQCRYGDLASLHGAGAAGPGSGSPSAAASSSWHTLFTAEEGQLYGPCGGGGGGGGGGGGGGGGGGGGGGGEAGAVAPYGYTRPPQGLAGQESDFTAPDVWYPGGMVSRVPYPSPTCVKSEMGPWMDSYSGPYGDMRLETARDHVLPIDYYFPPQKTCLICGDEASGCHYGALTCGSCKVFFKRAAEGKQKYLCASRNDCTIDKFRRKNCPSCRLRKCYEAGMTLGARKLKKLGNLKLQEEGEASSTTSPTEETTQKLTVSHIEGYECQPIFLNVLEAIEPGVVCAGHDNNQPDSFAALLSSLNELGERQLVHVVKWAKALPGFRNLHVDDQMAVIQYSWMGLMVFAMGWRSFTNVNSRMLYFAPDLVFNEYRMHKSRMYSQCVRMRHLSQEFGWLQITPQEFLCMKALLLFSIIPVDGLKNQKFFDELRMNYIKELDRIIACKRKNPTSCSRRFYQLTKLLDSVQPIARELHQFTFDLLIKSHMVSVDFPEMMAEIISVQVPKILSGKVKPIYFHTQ

Regarding `Cc1ncc(CO)c(CN)c1O`, the call in [1], in assay [5], in assay [7], in assay [10], in [13] and in assay [16] was inactive. Besides, in assay [17], the call was inactive. Further, the Potency result in assay [2], in assay [3], in assay [4], in assay [6], in [8] and in [9] was “inactive” each time. For the same compound, the Potency result (in assay [11]; in assay [12]; in [14]; in [15]; in assay [18]; with Aromatase (Homo sapiens)) was “inactive” each time.

For `C=O`, the call in assay [1], in assay [5] and in assay [13] was inactive. Besides, the Potency result in assay [2], in assay [3], in assay [4], in assay [9], in assay [11] and in assay [12] was “inactive” in each case. Besides, the Potency entry (in [15]; in assay [18]; with Aromatase (Homo sapiens)) was “inactive” in each case.

Regarding `O=C(O)CN(CCN(CC(=O)O)CC(=O)O)CCN(CC(=O)O)CC(=O)O`, the outcome in assay [1], in assay [5] and in assay [13] was inactive. Further, the Potency in assay [2] is 18.8 µM (active); in assay [3] it was 26.6 µM (active); in assay [4], 18.8 µM (active); in assay [11] it was 26.6 µM (active). The Potency result (in assay [9]; in assay [15]; in [18]; in the assay with Aromatase (Homo sapiens)) was “inactive” each time.

For `FC(F)(F)c1ccccc1`, the outcome in assay [1], in assay [5], in assay [13], in assay [16] and in [17] was inactive. For the same compound, the Potency entry in assay [2], in assay [3], in assay [4], in [9], in assay [11] and in assay [12] was “inactive” each time. In addition, the Potency result (in [14]; in assay [19]; in assay [18]; in the assay with Aromatase (Homo sapiens)) was “inactive” throughout.

In the case of `Clc1cccc(-c2cc(Cl)cc(Cl)c2)c1`, the compound was called inactive in [1], in assay [5], in [13] and in assay [17]. The Potency entry in assay [2], in assay [3], in [4], in assay [9], in assay [11] and in assay [12] was “inactive” each time. The Potency result (in assay [14]; in assay [15]; in assay [19]; in assay [18]; in the assay with Aromatase (Homo sapiens)) was “inactive” in each case.

Turning to `NS(=O)(=O)c1cc(-c2nn[nH]n2)c(NCc2cccs2)cc1Cl`, the compound was called inactive in assay [1], in [5], in assay [13], in [16] and in assay [17]. Besides, the Potency result in assay [2], in assay [3], in assay [4], in assay [9], in assay [11] and in assay [12] was “inactive” throughout. Also, the Potency result (in [14]; in assay [15]; in assay [19]; in assay [18]; with Aromatase (Homo sapiens)) was “inactive” each time.

Turning to `CS(=O)(=O)c1ccc([C@@H](O)[C@@H](CF)NC(=O)C(Cl)Cl)cc1`, the compound was classed as inactive in [1], in assay [5], in [13] and in assay [16]. Besides, the Potency in assay [2] is 4.03 µM (active); in assay [3] it was 6.39 µM (active); in assay [4], 7.17 µM (active). In addition, the Potency entry in assay [9], in assay [11], in assay [12], in assay [14], in [15] and in assay [19] was “inactive” in each case. Moreover, the Potency result (in assay [18]; in the assay with Aromatase (Homo sapiens)) was “inactive” throughout.

For `CC1(C)C(=O)N(Cl)C(=O)N1Br`, the compound was called inactive in [1], in [5] and in assay [13]. Further, the Potency entry in [2], in assay [3], in assay [4], in assay [9], in [11] and in assay [12] was “inactive” in each case. The Potency result (in [15]; in [18]; with Aromatase (Homo sapiens)) was “inactive” each time.

For `CC/C=C\CCOC(=O)CCCCC`, the outcome in [1], in assay [5], in assay [13], in assay [16] and in [17] was inactive. The Potency entry in assay [2], in [3], in [4], in [9], in assay [11] and in [12] was “inactive” in each case. Moreover, the Potency entry (in [14]; in assay [15]; in assay [19]; in assay [18]; with Aromatase (Homo sapiens)) was “inactive” in each case.
